Results taken from PubChem BioAssay AID2732 (Emory University Molecular Libraries Screening Center, 2010).
About 8,200 (3.7%) of roughly 220,000 compounds were called active.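 The calls were made as follows: active = compounds that reduced the stress-induced luciferase reporter signal by more than about 70% of percent inhibition (limit read from the data); inactive = the rest.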 Shown is part of a subset that was picked to be rich in actives.

Experiment: blockers of ER-stress CHOP reporter expression – cell-based, unfolded protein response, luciferase reporter, primary screen (AID 2732);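 also: 0% = tunicamycin plus vehicle and 100% = wells without tunicamycin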
Conditions: CHO-K1 CHOP-promoter luciferase, tunicamycin-induced, 15-18 h; at 10 µM; hits give high values

inhibition, active:
OCCCNc1nccc(-c2cc(Nc3cccc(Cl)c3)ncn2)n1 103%, CCOc1ccc2nc(Nc3nc4ccc(NC(C)=O)cc4s3)sc2c1 106%, CC(C)Cc1nc(N2CCOCC2)c(C#N)c2c1CCC2 91.2%, COC(=O)C1=C(C)N(C)C(C)=C(C(=O)OC)C1c1cccc(Br)c1 71.4%, CCCCC(CC)CNC(=O)C(=O)C1C(=O)Nc2ccccc21 (stereo not given) 86.7%, O=C(/C(=C/c1cccc(Cl)c1)c1nc2ccccc2[nH]1)c1ccccc1 92.6%, CO/N=C(/CS(=O)(=O)c1ccc(Br)cc1)c1ccc(OC)cc1 83%, CC(=O)Nc1ccc(S(=O)(=O)N2CCN(CCCOc3cc(C)ccc3C)CC2)cc1 71.1%, Cn1c(=O)c2c(nc(N/N=C/c3cccs3)n2Cc2ccc(Br)cc2)n(C)c1=O 79.6%, S=C(NCC1COc2ccccc2O1)Nc1ccc(Br)cc1 (stereo not given) 81.2%, CCCOc1ccc(Cc2c(Cl)nc(SC)nc2NC)cc1 97.5%, CCCc1nc2c(c(=O)c3ccccc3n2C)c(=O)n1C1CCCCCC1 95.5%, COc1ccc(/C=C/C(=O)Nc2c(C)nn(C)c2C)cc1COc1ccc(Br)cc1 105%, O=C(O)COc1ccc(-c2nccc(-c3cccs3)n2)cc1 73.8%

inhibition, inactive:
CN1CCN(c2ccc(S(=O)(=O)N3CCOCC3)cc2NC(=O)CCc2ccccc2)CC1 -2.84%, O=C(CCNc1n[nH]c(=O)[nH]c1=O)N/N=C\c1ccc(Br)cc1 -14.4%, Cc1cc(=O)oc2cc(OCC(=O)Nc3nnc(C4CC4)s3)ccc12 1.52%, S=C(NCc1cccnc1)Nc1ccc(Cl)cc1Cl 2.87%, Clc1ccc(Cc2nnc(-c3cccs3)o2)cc1 -8.41%, CCOC(=O)c1sc2nc(C)[nH]c(=O)c2c1C 3.38%, O=S(=O)(Cc1noc(-c2ccc(OC(F)(F)F)cc2)n1)c1ccc(F)cc1 -5.94%, CC(CO)(CO)NC(=O)c1ccc(=O)[nH]n1 0.5%, COc1ccc(OC)c(Nc2nc3ccccc3n3cnnc23)c1 24.5%, CCCc1nc(-c2ccccc2O)n(-c2ccccc2)n1 40.5%, CNCC(O)c1ccc(O)c(O)c1 (stereo not given) -0.79%, CCOC(=O)/C(C#N)=C/c1ccc(N2CCN(Cc3ccccc3)CC2)cc1 5.69%, CCCCN1Cc2c(nc3cc(-c4ccccc4)[nH]n3c2=O)C1=O -7.2%, COc1cc(/C=C2/C(=O)NN(c3ccc(F)cc3)C2=O)cc([N+](=O)[O-])c1O 0.68%, Nc1ccc(N=Nc2ccccc2Cl)c(N)n1 -4.49%, Cc1cc(SCC(=O)c2ccccc2)nc(SCC(=O)c2ccccc2)n1 15.9%, Cc1ccccc1-c1n[nH]c(=S)n1C -13.1%, COc1ccccc1-n1c(-c2cc(-c3ccco3)[nH]n2)n[nH]c1=S -7.77%, CC(=O)Nc1nc(C)c(-c2csc(Nc3ccc(S(N)(=O)=O)cc3)n2)s1 18.6%, CCOc1cc(NC(=O)c2ccccn2)c(OCC)cc1NC(=O)c1ccc(OC)cc1 -5.86%, CC(C)(C)NC(=O)NCc1ccco1 6.03%, CCOC(=O)C1CCN(C(=O)Nc2ccc(C)c(Cl)c2)CC1 1.94%, Cn1nc(C(F)(F)F)c(-c2ccc(F)cc2)c1NC(=O)CSCC(=O)O -1.35%, Cc1cc(-c2n[nH]c(=S)n2/N=C/c2ccco2)n[nH]1 -10.9%, COc1ccccc1Oc1ccc(S(=O)(=O)Nc2cccnc2)cc1 44.6%, Cc1ccc(S(=O)(=O)N2CCN(C(=O)COC(=O)c3c(C)noc3C)CC2)c(C)c1 8.26%, CC(C)=CCC/C(C)=C/C(=O)O -11.9%, Cn1nc(C(C)(C)C)c(NC(=O)c2sccc2Cl)c1C(C)(C)C 3.22%, O=C(COc1cc(Cl)c(Cl)cc1Cl)NCCc1ccccn1 -12.8%, CCN1CCN(c2nc(Nc3cc(OC)ccc3OC)nc(Nc3cc(OC)ccc3OC)n2)CC1 -5.76%, O=S(=O)(NCCSc1ccccn1)c1ccc(Cl)cc1 15.3%, Cc1cc(=O)[nH]c(SCC(=O)Nc2ccc(Br)cc2)n1 28.6%, O=C(Nc1cccc(S(=O)(=O)NC2=NCCC2)c1)C1CCCCC1 3.64%, CCOC(=O)c1oc2c(CN3CCN(C)CC3)c(O)ccc2c(=O)c1-c1ccc(Br)cc1 -10.9%, O=[N+]([O-])c1ccccc1NCc1ccccc1Cl 34.1%, COc1ccc(CNC(=O)C(Cc2ccccc2)n2cccc2)cc1 (stereo not given) 9.45%, O=C(N/N=C\c1cc(Br)c(Br)o1)C1COc2ccccc2O1 (stereo not given) 6.22%, Cc1nc(-c2nnc(SCC(=O)Nc3cc(C(F)(F)F)cc(C(F)(F)F)c3)n2C)cs1 61.4%, COc1ccc(S(=O)(=O)N2CCCC2)c(C)c1C 31.7%, CCOc1cc2c(Cl)ncnc2c(OCC)c1OCC 23.1%, Cc1ccc(NNC(=O)C2CCC2)cc1C 6.66%, N=C(N)SCc1cccc2ccccc12 35.6%, Cc1ccc(-c2cc(C(=O)N/N=C/C=C/c3ccccc3)n[nH]2)o1 13.4%, C/C(=N\OC(=O)c1ccccc1)c1c(C)nc2cc(C)ccn12 15.7%, Cc1ccc(NC(=S)NCc2ccccc2Cl)c(C)c1 21.4%, O=C(NCCCN1CCOCC1)c1ccc([N+](=O)[O-])cc1[N+](=O)[O-] -3.24%, COc1ccc(S(=O)(=O)N(CC(=O)N/N=C/c2ccccc2C(=O)O)c2ccccc2OC)cc1 -10.7%, COc1ccc(Cn2c(O)c(/C=C3/C=CC=N3)c(=O)[nH]c2=O)cc1 1.57%, C=CCNc1ncnc2ccc(Br)cc12 27.4%, O=C(CSc1cccc2cccnc12)N/N=C/c1cccnc1 42.7%, CCOC(=O)c1ccc(N=C2SC(C(=O)NC)CC(=O)N2CCc2ccccc2)cc1 (stereo not given) -10.9%
